# PubChem BioAssay
# How the values were obtained:
# [1] = test system: Human papillomavirus type 1a protein E7 (residues 44-93); test: HPV1a E7 fragment binders on microarrays, primary screen, biochemical, small-molecule microarray, residues 44-93, 635 nm fluorescence (AID 1108); settings: small-molecule microarray binding, fluorescence 635 nm; higher = more signal;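 note: E7 fragment applied at 1 µg/mL in TBST for 1 h at 4 C; score combines spot fluorescence with its signal to noise ratio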
# [2] = modulators of HCV replicon luciferase signal, primary screen, HCV replication inhibitor project, Huh7 cells, luciferase reporter (AID 1109); settings: 48 h, higher = more signal;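 note: huh7 hepatoma cells harbouring a luciferase neomycin HCV replicon reporter; luciferase luminescence as measure of HCV replicon replication; test concentration not given here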
# [3] = target: Left-right determination factor 2 (Homo sapiens) (UniProt O00292); test: LEFTY2 binders on small-molecule microarrays, primary screen, biochemical, small-molecule microarray, 635 nm fluorescence scan (AID 1110); settings: LEFTY2 binding, higher = more signal
# Chain of Left-right determination factor 2 (Homo sapiens) (O00292 whole entry, looked up): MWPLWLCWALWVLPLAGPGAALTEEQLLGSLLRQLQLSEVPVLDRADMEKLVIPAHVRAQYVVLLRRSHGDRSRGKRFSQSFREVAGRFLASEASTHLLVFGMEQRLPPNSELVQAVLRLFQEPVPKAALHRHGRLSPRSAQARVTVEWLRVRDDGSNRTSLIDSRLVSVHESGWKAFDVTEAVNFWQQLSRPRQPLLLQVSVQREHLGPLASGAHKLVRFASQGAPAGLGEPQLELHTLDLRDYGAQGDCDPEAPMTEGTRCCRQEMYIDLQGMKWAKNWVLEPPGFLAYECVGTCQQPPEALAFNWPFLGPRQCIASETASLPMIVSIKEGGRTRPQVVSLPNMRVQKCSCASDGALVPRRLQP
# [4] = target: Calmodulin-1 (Homo sapiens) (UniProt P0DP23); test: CALM1 binders on microarrays, EGTA buffer, profiling panel, biochemical, small-molecule microarray, Cy5-labelled CALM1 (AID 1111); settings: Cy5-CALM1 binding fluorescence, higher = more signal;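 note: labelled calmodulin applied in Tris saline Tween buffer holding calcium plus EGTA and DTT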
# [5] = target: Calmodulin-1 (Homo sapiens) (UniProt P0DP23); test: calcium-bound CALM1 binders on microarrays, profiling panel, artefact control for SMM control-protein annotation, biochemical, small-molecule microarray, Cy5-labelled CALM1, plus calcium (AID 1112); settings: Cy5-CALM1 binding fluorescence, higher = more signal;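 note: score merges spot fluorescence with signal to noise from triplicate slides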
# [6] = small-molecule microarray binders of probe aWnt5a, primary screen, biochemical, biotinylated probe, 635/667 nm fluorescence (AID 1113); settings: higher = more signal;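 note: score merges 667 nm fluorescence intensity with signal-to-noise per printed feature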
# [7] = small-molecule microarray binders of probe aShh, primary screen, biochemical, biotinylated probe, 635/667 nm fluorescence (AID 1114); settings: higher = more signal;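 note: probe is biotin-labelled aShh protein from a stem cell growth factor screen; measures binding of labelled protein to compounds printed on the slide; score merges feature fluorescence at 667 nm with signal-to-noise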
# [8] = small-molecule microarray binders of probe aNog, primary screen, biochemical, biotinylated probe, 635/667 nm fluorescence (AID 1115); settings: higher = more signal;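 note: probe is biotinylated aNog protein used at 0.15 µg/mL for 1 h at 4 C; z-score combines 667 nm fluorescence of each spot with its signal to noise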
# [9] = target: Torsin-1A-interacting protein 1 (Homo sapiens) (UniProt Q5JTV8); test: LAP1 binders from COS7 cell lysate, primary screen, small-molecule microarray, 635/667 nm fluorescence (AID 1116); settings: COS7-hLAP1 lysate binding, 635 nm fluorescence, higher = more signal
# Chain of Torsin-1A-interacting protein 1 (Homo sapiens) (Q5JTV8 whole entry, looked up): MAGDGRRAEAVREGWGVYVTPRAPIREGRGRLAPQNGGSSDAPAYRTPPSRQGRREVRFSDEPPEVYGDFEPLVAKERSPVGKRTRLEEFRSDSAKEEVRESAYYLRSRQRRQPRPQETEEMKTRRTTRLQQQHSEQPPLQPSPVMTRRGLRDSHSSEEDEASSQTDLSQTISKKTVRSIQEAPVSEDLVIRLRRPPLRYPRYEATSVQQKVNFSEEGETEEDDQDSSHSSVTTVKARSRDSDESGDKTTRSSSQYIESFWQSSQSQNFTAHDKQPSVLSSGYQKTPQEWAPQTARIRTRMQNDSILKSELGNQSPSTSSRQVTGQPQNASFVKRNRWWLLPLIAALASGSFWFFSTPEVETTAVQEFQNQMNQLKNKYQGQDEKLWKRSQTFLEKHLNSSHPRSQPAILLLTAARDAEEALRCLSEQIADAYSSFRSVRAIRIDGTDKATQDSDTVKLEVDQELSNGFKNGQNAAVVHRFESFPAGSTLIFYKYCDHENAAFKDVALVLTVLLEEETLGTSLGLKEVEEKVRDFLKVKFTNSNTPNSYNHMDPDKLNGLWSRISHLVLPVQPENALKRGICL
# [10] = target: Alpha-bungarotoxin (Bungarus multicinctus) (UniProt P60615); test: alpha-bungarotoxin binders on microarray, profiling panel, artefact control for SMM control protein annotation, biochemical, small-molecule microarray, Alexa647 label, 635/667 nm fluorescence (AID 1117); settings: alpha-BTX-A647 binding fluorescence, higher = more signal
# Chain of Alpha-bungarotoxin (Bungarus multicinctus) (P60615 whole entry, looked up): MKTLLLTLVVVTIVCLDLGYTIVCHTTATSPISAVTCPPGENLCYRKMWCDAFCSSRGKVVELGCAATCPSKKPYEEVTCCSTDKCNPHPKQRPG
smiles,measurement,setting,value
C=CCNC(=O)[C@H]1[C@@H]2C(=O)O[C@@H](c3ccccc3)[C@@H](c3ccccc3)N2[C@@H](c2ccc(O)cc2)[C@]12C(=O)Nc1ccc(C#CCNC(N)=O)cc12,composite z-score,[1],0.0632
same,z-score,[2],0.567
same,composite z-score,[3],-0.84
same,composite z-score,[4],-0.439
same,composite z-score,[5],-0.0701
same,composite z-score,[6],-0.161
same,composite z-score,[7],-0.467
same,composite z-score,[8],0.0863
same,composite z-score,[9],0.239
same,composite z-score,[10],0.543
CO[C@H]1COC(=O)[C@H](C)COC(=O)[C@H](Cc2ccccc2)NC(=O)CC=C[C@H]1C,composite z-score,[1],-0.943
same,z-score,[2],-0.56
same,composite z-score,[3],1.09
same,composite z-score,[4],-1.37
same,composite z-score,[5],-1.74
same,composite z-score,[6],0.266
same,composite z-score,[7],0.223
same,composite z-score,[8],0.653
same,composite z-score,[9],-0.0597
same,composite z-score,[10],-0.948
COC(=O)C[C@H]1O[C@]2(C(=O)N(C)c3ccccc32)[C@@H](C)[C@@H]1[Si](C)(C)c1ccc(OC)cc1,composite z-score,[1],0.353
same,z-score,[2],-2
same,composite z-score,[3],1.02
same,composite z-score,[4],0.0348
same,composite z-score,[5],-0.327
same,composite z-score,[6],0.0502
same,composite z-score,[7],-0.271
same,composite z-score,[8],-0.141
same,composite z-score,[9],0.335
same,composite z-score,[10],0.449
C=CC[C@@]1(C(=O)N2CCOCC2)N=C(c2ccc(OCCCO)cc2)O[C@@H]1c1ccccc1,composite z-score,[1],0.0433
same,z-score,[2],-0.802
same,composite z-score,[3],-0.464
same,composite z-score,[4],0.0981
same,composite z-score,[5],0.0806
same,composite z-score,[6],-0.166
same,composite z-score,[7],-0.184
same,composite z-score,[8],0.34
same,composite z-score,[9],1.68
same,composite z-score,[10],2.84
C=C(C)[C@@H]1CC=C(C(O)C2C=CC3C(=O)NC(=O)C3N2Nc2ccccn2)CC1 (stereo not given in full),composite z-score,[1],0.355
same,z-score,[2],-0.308
same,composite z-score,[3],1.57
same,composite z-score,[4],0.206
same,composite z-score,[5],-0.815
same,composite z-score,[6],0.116
same,composite z-score,[7],0.358
same,composite z-score,[8],0.145
same,composite z-score,[9],1.06
same,composite z-score,[10],2.09
[N-]=[N+]=NCc1ccccc1C[C@@]1(C(=O)N2CCOCC2)N=C(c2ccc(OCCCO)cc2)O[C@@H]1c1ccccc1N=[N+]=[N-],composite z-score,[1],0.425
same,z-score,[2],-1.14
same,composite z-score,[3],-0.139
same,composite z-score,[4],2.15
same,composite z-score,[5],1.13
same,composite z-score,[6],0.208
same,composite z-score,[7],0.412
same,composite z-score,[8],1.64
same,composite z-score,[9],1.74
same,composite z-score,[10],2.84
CO[C@H]1COC(=O)[C@@H](Cc2ccccc2)NC(=O)[C@@H](C)COC(=O)CC=C[C@@H]1C,composite z-score,[1],-0.661
same,z-score,[2],0.413
same,composite z-score,[3],0.831
same,composite z-score,[4],-2.36
same,composite z-score,[5],-2.14
same,composite z-score,[6],-0.133
same,composite z-score,[7],-0.124
same,composite z-score,[8],-0.234
same,composite z-score,[9],-0.0159
same,composite z-score,[10],-0.39
CCCCCCc1nc(C2CC2)c(C)c2c1[Si](C(C)C)(C(C)C)OC2,composite z-score,[1],-0.497
same,z-score,[2],0.127
same,composite z-score,[3],-0.127
same,composite z-score,[4],-0.682
same,composite z-score,[5],-0.111
same,composite z-score,[6],-0.124
same,composite z-score,[7],-0.0146
same,composite z-score,[8],-0.353
same,composite z-score,[9],-0.147
same,composite z-score,[10],0.342
COCCOC(=O)N1C(=O)[C@@]2(c3cc(C#CCCO)ccc31)[C@H](C(=O)N1CCCCCCC1)[C@H]1C(=O)O[C@H](c3ccccc3)[C@H](c3ccccc3)N1[C@@H]2c1ccc(O)cc1,composite z-score,[1],1.02
same,z-score,[2],-1.18
same,composite z-score,[3],0.383
same,composite z-score,[4],2.14
same,composite z-score,[5],0.719
same,composite z-score,[6],0.0775
same,composite z-score,[7],0.814
same,composite z-score,[8],0.916
same,composite z-score,[9],2.56
same,composite z-score,[10],1.45
C=CCC(OC(C)=O)[C@@H]1[C@@H](N(Cc2cccc3ccccc23)C(=O)c2ccc(C)cc2)c2cc(OCCCO)ccc2N1C(=O)c1ccc(-c2ccccc2)cc1 (stereo not given in full),composite z-score,[1],0.479
same,z-score,[2],-0.852
same,composite z-score,[3],0.111
same,composite z-score,[4],-0.355
same,composite z-score,[5],-0.065
same,composite z-score,[6],-0.135
same,composite z-score,[7],-0.273
same,composite z-score,[8],-0.241
same,composite z-score,[9],-0.144
same,composite z-score,[10],-0.218
O=C/C=C/c1ccccc1Cl,composite z-score,[1],-1.36
same,z-score,[2],1.03
same,composite z-score,[3],-0.524
same,composite z-score,[4],0.387
same,composite z-score,[5],0.618
same,composite z-score,[6],-0.0499
same,composite z-score,[7],-0.0626
same,composite z-score,[8],0.0811
same,composite z-score,[9],-0.335
same,composite z-score,[10],1.76
COC(=O)[C@@]1(Cc2ccccc2CN=[N+]=[N-])N=C(c2ccc(OCCCO)cc2)O[C@H]1c1ccccc1N=[N+]=[N-],composite z-score,[1],1.02
same,z-score,[2],-1.53
same,composite z-score,[3],-0.453
same,composite z-score,[4],0.173
same,composite z-score,[5],-0.17
same,composite z-score,[6],-0.129
same,composite z-score,[7],-0.203
same,composite z-score,[8],2.32
same,composite z-score,[9],0.0753
same,composite z-score,[10],0.45
CC(C)[Si](OCC[C@H]1O[C@]2(C(=O)N(Cc3ccccc3)c3ccccc32)[C@@H](C)[C@@H]1[Si](C)(C)O)(C(C)C)C(C)C,composite z-score,[1],0.161
same,z-score,[2],-1.22
same,composite z-score,[3],-0.261
same,composite z-score,[4],0.214
same,composite z-score,[5],0.3
same,composite z-score,[6],-0.216
same,composite z-score,[7],0.0204
same,composite z-score,[8],0.0073
same,composite z-score,[9],0.153
same,composite z-score,[10],-0.513
